# Publication PMC4336329 (PLoS ONE, 2015)
# Out of some 310,000 compounds screened, about 14,000 (4.5%) showed an effect of 50% or more. Effects have a minus sign here. For the sample, strong results were picked, then their nearest neighbours and some compounds at random.
# Target: human ether-à-go-go-related gene (hERG) potassium channel (human, UniProt Q12809)
# Test: primary screen, population patch clamp on CHO cells stably expressing hERG; higher = less effect of the substance
# 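Note: peak tail current of the secondary pulse compared with the same well before compound.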
# human ether-à-go-go-related gene (hERG) potassium channel, sequence (Q12809 whole entry, looked up): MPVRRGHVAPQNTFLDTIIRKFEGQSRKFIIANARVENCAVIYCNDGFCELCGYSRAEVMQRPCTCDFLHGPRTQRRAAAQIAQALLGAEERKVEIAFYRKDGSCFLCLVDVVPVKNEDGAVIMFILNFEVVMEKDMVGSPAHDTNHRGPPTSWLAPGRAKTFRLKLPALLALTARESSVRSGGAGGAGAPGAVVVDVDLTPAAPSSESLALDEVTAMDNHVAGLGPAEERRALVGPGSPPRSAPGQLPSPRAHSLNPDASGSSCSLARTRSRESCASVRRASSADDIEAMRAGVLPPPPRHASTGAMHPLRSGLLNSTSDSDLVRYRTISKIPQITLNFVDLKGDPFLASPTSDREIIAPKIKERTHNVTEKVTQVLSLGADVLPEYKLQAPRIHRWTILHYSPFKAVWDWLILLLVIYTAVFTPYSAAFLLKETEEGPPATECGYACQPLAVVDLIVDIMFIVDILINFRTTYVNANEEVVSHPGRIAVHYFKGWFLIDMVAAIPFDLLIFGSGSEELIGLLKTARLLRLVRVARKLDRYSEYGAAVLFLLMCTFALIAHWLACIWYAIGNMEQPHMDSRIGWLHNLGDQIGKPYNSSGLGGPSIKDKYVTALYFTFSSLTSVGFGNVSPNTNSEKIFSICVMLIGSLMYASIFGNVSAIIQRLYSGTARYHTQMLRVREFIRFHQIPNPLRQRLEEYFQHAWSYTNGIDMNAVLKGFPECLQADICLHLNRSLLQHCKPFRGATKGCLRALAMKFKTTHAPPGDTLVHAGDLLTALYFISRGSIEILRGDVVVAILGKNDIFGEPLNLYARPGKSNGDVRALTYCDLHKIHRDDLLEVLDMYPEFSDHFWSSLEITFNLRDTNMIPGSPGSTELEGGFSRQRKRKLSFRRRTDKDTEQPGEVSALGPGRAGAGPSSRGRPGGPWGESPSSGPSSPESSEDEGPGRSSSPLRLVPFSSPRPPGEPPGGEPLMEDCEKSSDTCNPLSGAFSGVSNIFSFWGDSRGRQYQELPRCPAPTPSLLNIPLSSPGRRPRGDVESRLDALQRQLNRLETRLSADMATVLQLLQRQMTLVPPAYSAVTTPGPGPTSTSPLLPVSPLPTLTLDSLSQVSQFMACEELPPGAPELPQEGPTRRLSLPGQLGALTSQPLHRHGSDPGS
row,Structure (SMILES),"hERG current change (%, negative = inhibition) at 10uM"
1,Cc1cc(C)c2sc(N(CCCN(C)C)C(=O)c3ccc(S(=O)(=O)N(C)Cc4ccccc4)cc3)nc2c1.Cl,-13.5%
2,Cn1c(=O)[nH]c(=O)c2c1nc(NCCCO)n2CCCc1ccccc1,-5.36%
3,CCn1c2ccccc2c2cc(N=C3SC(CC(=O)Nc4ccccc4OC)C(=O)N3CCOC)ccc21 (centres unmarked),-3.75%
4,CCOC(=O)N1CCC(N2C(=O)c3ccccc3C2Nc2c(C)cccc2C)CC1 (centres unmarked),-75.1%
5,CC(C)(C)n1nnnc1C(c1cccnc1)N1CCN(c2cccc(C(F)(F)F)c2)CC1.Cl (centres unmarked),-53.3%
6,O=C(NCc1ccccn1)C1CC(c2ccccc2Cl)=NO1 (centres unmarked),14.1%
7,COc1ccc(CC(=O)NC(C)CCc2ccccc2)cc1OC (centres unmarked),8.96%
8,Cc1nc2sccn2c(=O)c1CCN1CCC(=C(c2ccc(F)cc2)c2ccc(F)cc2)CC1,-78.6%
9,O=S(=O)(NC1CCCC1)c1cc(F)ccc1F,-8.75%
10,Cc1ccc(NCC(O)C(O)C(O)CO)cc1C (centres unmarked),14.9%
11,Cc1cc(=O)oc2cc(NC(=O)c3ccccc3Cl)ccc12,28%
12,COc1ccc(NC(=O)CN(C)C(=O)c2ccc(=O)[nH]c2)cc1,21.7%
13,O=C(O)CCCCCn1c(SCC(=O)N2CCCC2)nc2ccsc2c1=O,16.9%
14,COc1ccccc1C(=O)Nc1ccccc1N1CCN(C(=O)c2ccc(Cl)cc2)CC1,-82.1%
15,CCc1ccccc1NC(=O)c1cc(S(=O)(=O)N(C)C)ccc1N1CCCC1,-32.2%
16,CCOc1ccc(CN2CCC(C(=O)Nc3cccc(-c4ccn[nH]4)c3)CC2)cc1Cl,-62.3%
17,CCOC(=O)C1CCCN(Cc2cccc(Cl)c2)C1 (centres unmarked),-8.02%
18,CC(Sc1nc(O)c(-c2ccccc2)c(=O)[nH]1)C(=O)Nc1ccc(Cl)cc1 (centres unmarked),26.9%
19,COc1c(Cl)cc(C(=O)Nc2ccccc2-c2ccccc2)cc1Cl,0.345%

row,Structure (SMILES),"hERG current change (%, negative = inhibition) at 10uM"
1,Cc1ccc(C(=O)Nc2ncc(Cc3ccc(F)cc3)s2)o1,-2.85%
2,COc1cc(C#N)ccc1OCC(=O)Nc1cccc(S(=O)(=O)N2CCCC2)c1,-44.4%
3,COc1cccc(C(=O)C2=NN(C(C)=O)CC2c2ccco2)c1 (centres unmarked),-15.8%
4,Oc1ccc(-c2cccc(-c3ccc(O)cc3)c2)cc1,3.27%
5,O=C(COc1ccc(F)cc1)N(Cc1ccc(Cl)cc1)C1CCS(=O)(=O)C1 (centres unmarked),-38.7%
6,COc1ccc(S(=O)(=O)N2CCCCCC2)cc1NC(=O)c1ccccc1,10.5%
7,CCC(C)(C)n1nnnc1C(c1cc2ccc(OC)cc2[nH]c1=O)N1CCN(C2CCCCC2)CC1 (centres unmarked),-59.6%
8,CCOC(=O)c1[nH]c2ccc(OCC)cc2c1NC(=O)CN1CCC2(CC1)OCCO2,-25.7%
9,O/N=C/c1ccnc(SCc2ccccc2)n1,-12.1%
10,O=S(=O)(NC1CCCCC1NS(=O)(=O)c1ccc(F)cc1)c1ccc(F)cc1 (centres unmarked),-5.29%
11,O=S(=O)(NCCc1ccc(F)cc1)c1cccc2cccnc12,-0.538%
12,O=C(NCc1ccc(-c2csnn2)cc1)C1CC1,7.09%
13,CCOc1ccc(OCC)c(S(=O)(=O)N2CCCCC2)c1,-12.2%
14,O=C(Nc1ccnn1C1CCN(Cc2ccn[nH]2)CC1)c1ccccc1,-18.2%
15,COC(=O)CN1C(c2ccccc2)=Nc2ccc(Cl)cc2C1c1ccccc1 (centres unmarked),-66.4%
16,COc1ccc(C2CC(=O)C=C(NCCC(C)C)C2)cc1 (centres unmarked),-73.2%
17,COc1ccc(-n2c(=O)c3ccccc3n(CC(=O)NCC3CCCO3)c2=O)cc1 (centres unmarked),13.4%
18,CCOc1ccc(N/C(=N/c2nc(C)cc(C)n2)NC(C)=O)cc1,-12.2%
19,Cc1ccc(NCC(=O)N=Nc2c(O)[nH]c3ccc([N+](=O)[O-])cc23)cc1,-5.06%

row,Structure (SMILES),"hERG current change (%, negative = inhibition) at 10uM"
1,COc1ccc(OC)c(S(=O)(=O)NC(N)=NCCc2ccccc2OC)c1,9.89%
2,Cn1c(C(=O)NCCN2CCCCCC2)cc2c(=O)n(C)c3ccccc3c21,-13.4%
3,NC(=S)Nc1cccc2cnccc12,1.4%
4,O=C(/C=C\c1ccccc1OC(=O)c1ccccc1F)c1cc2ccccc2o1,-3.12%
5,O=C(NCCc1cccs1)c1ccc(CS(=O)Cc2ccc(Cl)cc2)o1 (centres unmarked),-20.4%
6,O=[N+]([O-])c1ccccc1CSc1nnc2ccccn12,-0.991%
7,O=C(OCC(=O)N1CCc2ccccc2C1)c1cccnc1Cl,-0.321%
8,Cn1c(=O)c2c(nc(SCC(=O)c3cccs3)n2Cc2ccc(F)cc2)n(C)c1=O,-13.2%
9,O=C(O)c1ccc(N/N=C/c2cccc(C(F)(F)F)c2)cc1,27.3%
10,COCCNc1nnnc2c1sc1nc(N3CCOCC3)c3c(c12)CC(C)(C)OC3,-7.85%
11,CCn1c(SCC(=O)Nc2nc(-c3ccccc3)cs2)nnc1-c1ccccc1O,-20.8%
12,O=C(O)C(=O)O.c1ccc(Cc2ccc(OCCCNC3CCCC3)cc2)cc1,-58.9%
13,COc1ccc(N(C(=O)COc2ccccc2)C2C=CS(=O)(=O)C2)cc1 (centres unmarked),-1.57%
14,CCOC(=O)Cn1c(=O)oc2cc(S(=O)(=O)N3CCn4c3nc3ccccc34)ccc21,-56.3%
15,COc1ccc(C(=O)C2CCCN(C(=O)c3ccoc3C)C2)cc1F (centres unmarked),-6.04%
16,CC(=O)c1c(N2CCN(c3cccc(Cl)c3)CC2)nc(=S)n(-c2ccccc2)c1C,-68.8%
17,COc1ccc2cc(CCNC(=O)C(C)C)c(=O)[nH]c2c1,13.4%
18,O=C(COc1ccccc1)NC1CCCc2ccccc21 (centres unmarked),-19.3%
